Data as given in the supplement of paper PMC6555819.

Assays:
Experiment in all cases: PBM binding z-score (relative to random genomic background probes); higher = stronger binding; sequences stand for … in GC…GCGATTGACAGCGTAGAATGAAGG
[1] = system: FXR:RXRa (NR concentration 270 nM, RXRa partner concentration 90 nM)
Summary of the method: (§1)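 Binding buffer was PBS pH 7.4 with 2% milk, 0.02% Triton X-100, 1 mM DTT, 0.2 mg/mL BSA and 0.4 mg/ml salmon testes DNA. In it, ligand-free nuclear receptor dimers were incubated 1 h on custom Agilent 4×180K protein-binding microarrays carrying double-stranded probes. Antibodies against each partner (one per run) detected binding, and z-scores were calculated against random background probes after regression normalization of scanned fluorescence.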

[2] = system: LXRa:RXRa (NR concentration 270 nM, RXRa partner concentration 90 nM)
Summary of the method: as §1

[3] = system: LXRa homodimer (NR concentration 270 nM)
Summary of the method: as §1

[4] = system: LXRb:RXRa (NR concentration 270 nM, RXRa partner concentration 90 nM)
Summary of the method: as §1

[5] = system: LXRb homodimer (NR concentration 270 nM)
Summary of the method: as §1

[6] = system: PPARa:RXRa (NR concentration 270 nM, RXRa partner concentration 90 nM)
Summary of the method: as §1

[7] = system: PPARg:RXRa (NR concentration 180 nM, RXRa partner concentration 90 nM)
Summary of the method: as §1

[8] = system: PPARg:RXRa 270nM:90nM, anti-RXR (NR concentration 270 nM, RXRa partner concentration 90 nM)
Summary of the method: as §1

[9] = system: PPARg:RXRa 30nM:10nM, anti-RXR (NR concentration 30 nM, RXRa partner concentration 10 nM)
Summary of the method: as §1

[10] = system: PPARg:RXRa 90nM:30nM, anti-RXR (NR concentration 90 nM, RXRa partner concentration 30 nM)
Summary of the method: as §1

Sequence | PBM binding z-score [1] | PBM binding z-score [2] | PBM binding z-score [3] | PBM binding z-score [4] | PBM binding z-score [5] | PBM binding z-score [6] | PBM binding z-score [7] | PBM binding z-score [8] | PBM binding z-score [9] | PBM binding z-score [10]
AGATGTAGGTTAAGGGTCATTCAGGTTGGTTCGC | 5 | 5.02 | 2.97 | 4.61 | 1.63 | 6.45 | 11 | 9.78 | 9.52 | 10.7
ATCTCTAGGTAAAGCTAGTTCAGTGAATGCAAAT | 0.153 | 1.45 | -0.0105 | 0.175 | 0.196 | 0.456 | -0.125 | 0.354 | 0.0636 | 0.224
CGTCAAAGTTAAACTAAGGTAACGTAAAGCACGC | 0.945 | 1.15 | 0.57 | 0.346 | 0.169 | 0.868 | 0.628 | 0.688 | 0.0889 | 0.292
ACTATTAGTAGACTTAGGGCAACCGATACGACGC | -0.142 | -0.0337 | 0.0948 | -0.377 | 0.454 | -0.25 | 1.13 | 0.419 | 0.331 | 0.394
TCTTGTAGCTCAATAGAGGTTAAGAAAGTGCGCT | 0.285 | 3.13 | 0.267 | 1.49 | -0.618 | 1.52 | -0.424 | 0.893 | 1.96 | 1.41
AGAATGAGGTTATACGTGGATCAGGGAAGAAAGT | 2.49 | 2.03 | 0.117 | 1.91 | 0.299 | 3.25 | 1.82 | 2.19 | 0.672 | 1.49
TCTGCTAGATCAGTTGGTCAGCTAACGAGCTGCC | -2.98 | -0.794 | -1.07 | -0.988 | -0.764 | -0.465 | -0.552 | 0.389 | 1.24 | 0.547
ACTAGTTAGTCAGCTGAGGTCACACACAATTCGG | 2.63 | 3.5 | 2.52 | 3.72 | 0.931 | 3.87 | 1.72 | 1.98 | 0.769 | 1.49
GCGACTGGGCCAAAGCAGGTTACCATAAGGTTGG | -0.0779 | -0.533 | -0.738 | -0.554 | -1.58 | 0.468 | 0.648 | 0.456 | -0.481 | 0.0774
ATCTCTAGGTTACAAGTTCAGTGAAAGAGAGGAC | 1.64 | 2.33 | 1.68 | 1.55 | 1.77 | 2.51 | 2.72 | 3.25 | 1.77 | 2.97
CCTATTAGTTGACCATAAGGGCAACAGAAGCTCG | 0.832 | 0.536 | 0.381 | 0.601 | 0.473 | 0.814 | 0.639 | 0.432 | 0.111 | 0.284
GCTGCTAGGTCAGGTTGGTCAGCTATCGGGTACG | 1.38 | 0.811 | -0.13 | 0.574 | -0.138 | 1.42 | 0.304 | 1.19 | -0.614 | 0.562
